Data published in PubChem BioAssay AID504545 (Broad Institute, 2011).
Results with a measured potency or affinity are listed apart. Results filed as inconclusive are left out. Calls of active or inactive are those of the source. No rule for the calls is given here.

Molecular target: Cyclin-dependent kinase 5 activator 1 (Homo sapiens) + Cyclin-dependent kinase 5 (Homo sapiens) (UniProt Q15078+Q00535)
Experiment: blockade of human CDK5 activity – biochemical, cherry-picked samples, set 2, dose response (AID 504545)
Settings: CDK5/p35 kinase activity, biochemical plate reader; series mostly up to 30 µM

Cyclin-dependent kinase 5 activator 1 (Homo sapiens) + Cyclin-dependent kinase 5 (Homo sapiens), sequence (Q00535 whole entry, looked up): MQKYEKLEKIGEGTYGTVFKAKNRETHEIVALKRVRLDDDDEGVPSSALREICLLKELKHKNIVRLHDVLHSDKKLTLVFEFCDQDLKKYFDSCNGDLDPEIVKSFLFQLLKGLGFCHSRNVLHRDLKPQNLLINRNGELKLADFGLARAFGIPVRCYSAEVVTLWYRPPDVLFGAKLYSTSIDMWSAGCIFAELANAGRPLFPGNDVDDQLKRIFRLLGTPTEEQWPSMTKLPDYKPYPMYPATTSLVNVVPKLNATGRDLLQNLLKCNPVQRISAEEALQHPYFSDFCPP
Cyclin-dependent kinase 5 activator 1 (Homo sapiens) + Cyclin-dependent kinase 5 (Homo sapiens), sequence (Q15078 whole entry, looked up): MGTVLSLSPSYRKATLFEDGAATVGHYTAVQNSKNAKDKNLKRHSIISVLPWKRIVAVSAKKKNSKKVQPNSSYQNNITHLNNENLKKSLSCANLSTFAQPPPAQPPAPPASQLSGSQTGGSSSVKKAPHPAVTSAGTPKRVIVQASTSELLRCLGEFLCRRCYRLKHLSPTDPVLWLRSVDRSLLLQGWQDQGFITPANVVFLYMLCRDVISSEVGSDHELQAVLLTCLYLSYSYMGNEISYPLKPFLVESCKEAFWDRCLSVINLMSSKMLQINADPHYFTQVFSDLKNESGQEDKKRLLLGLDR

outcome, inactive:
COc1cccc(C(=O)N2CCN(c3ccccn3)CC2)c1, Cc1nn(-c2ccccn2)c2c1C(=O)CC(C)(C)C2Br (centres undefined), Cc1ccc2nc(NCc3ccccc3)c(C#N)cc2c1, CCc1cc(C(=O)c2ccc(OC)cc2)c(N)s1, COc1cc(OC)cc(C(=O)NNC(=O)c2ccccn2)c1, COc1ccc(C(=O)c2sc(Nc3ccccc3F)nc2N)cc1, COc1ccc2ccc3ccc(OC)c(OC(C)=O)c3c2c1, Cc1cccc(/N=C/c2c(O)ccc3oc4c(c23)CCCC4)n1, COc1ccc(C(=O)N2CCN(c3ccccn3)CC2)cc1, COc1ccc2oc(C(=O)NCCC(C)C)c(C)c2c1, Cc1ccc2[nH]c(C(F)(F)F)cc(=O)c2c1, Oc1ccc(/C=N/Nc2cccc(Cl)n2)c(O)c1, S=C(c1ccc(OCc2ccccc2)cc1)N1CCCC1, Cc1ccc2nc(Cl)c(C#N)cc2c1, O=C(NNC(=O)c1ccco1)c1ccccc1, Cc1nc(Nc2ccccc2)sc1C(=O)c1ccc(F)cc1, CN(C)N1C(N)=C(C#N)C(c2cccs2)C2=C1CCCC2=O (centres undefined), O=C(O)CCC(=O)NCCn1c(-c2ccccc2)csc1=Nc1ccccc1, COc1ccc2nc(C(F)(F)C(F)(F)F)c(C#N)c(N)c2c1, COc1cccc(OC)c1C(=O)N1CCN(c2ccccn2)CC1, CC(=O)[C@H]1CC[C@H]2[C@@H]3CC=C4C[C@@H](OS(=O)(=O)O)CC[C@]4(C)[C@H]3CC[C@]12C, O=C(c1ccc2c(c1)OCO2)N1CCN(c2ccccn2)CC1, CC(C)(C)N=Cc1c(O)ccc2oc3c(c12)CCCC3, CCOc1cc(C(=O)N2CCN(c3ccccn3)CC2)cc(OCC)c1OCC, COc1ccccc1C(=O)N1CCN(c2ccccn2)CC1, Oc1ccc(C=NNc2ccccn2)c(O)c1, NC(=S)N/N=C/c1c(O)c(Br)cc2oc3c(c12)CCCC3, COc1cc(OC)cc(C(=O)N2CCN(c3ccccn3)CC2)c1, Clc1cncc(Cl)c1N/N=C/c1ccccc1
